Drawing on PubChem BioAssay (Tox21), this text covers Potency for 13 compounds.

Test [1] in a line: qHTS assay to identify small molecule antagonists of the thyroid receptor (TR) signaling pathway - cell viability counter screen (AID 743064). Also: nearly all actives have a fitted effect of over 50% in size. Also: potency is read from the fitted curve at half-maximal effect. Put shortly:
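GH3.TRE-Luc cells, 4 h pre-plating; cpd + T3 1 nM final; 37 °C 23.5 h; CellTiter-Fluor 30 min; fluorescence read.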

Test [2] can be described thus: qHTS assay to identify small molecule antagonists of the thyroid receptor (TR) signaling pathway (AID 743065). Also: nearly all actives have a fitted effect of over 55% in size. Also: potency is read from the fitted curve at half-maximal effect. Put shortly: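 GH3.TRE-Luc rat pituitary cells carrying two TR response elements driving luciferase were plated for 4 h, given compound plus 1 nM T3 (final), and incubated 23.5 h at 37 C. ONE-Glo luminescence measured reporter inhibition; CellTiter-Fluor fluorescence tracked cytotoxicity.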
For orientation: Quantitative high-throughput screening tests each substance at several concentrations.

For test [3], the system named is thyroid hormone receptor (rat, GH3 cells). In words: qHTS assay to identify small molecule agonists of the thyroid receptor (TR) signaling pathway (AID 743066; calls by dose curve).
In test [4] the target is Estrogen receptor (Homo sapiens) (UniProt P03372). In words: qHTS assay to identify small molecule antagonists of the estrogen receptor alpha (ER-alpha) signaling pathway (AID 743069; active = well fitted curve in the direction sought with a large enough effect in the signal ratio in the repeat runs, not every such curve was filed as active; inconclusive = weak or mixed curves, or effect the other way; inactive = no such curve, though single readings can be large or run the other way; the % refers to the signal ratio; also: potency is read from the fitted curve at half-maximal effect). Put shortly:
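A 17beta-estradiol challenge was applied right after compound transfer to ER-alpha-UAS-bla HEK293 cells previously kept in charcoal-stripped serum. Plates stood 18 hr at 37C and 5% CO2; fluorescence was read following 2 hr FRET substrate loading at room temperature.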

A short description of test [5]: qHTS assay to identify small molecule antagonists of the estrogen receptor alpha (ER-alpha) signaling pathway - cell viability counter screen (AID 743074; calls by dose curve;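 also: HEK293 cells carrying ER-alpha-UAS-bla reporter stimulated with 17beta-estradiol; nearly all actives have a fitted effect of over 45% in size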).
Test [6] concerns the target Estrogen receptor (Homo sapiens) (UniProt P03372). In words: qHTS assay to identify small molecule agonists of the estrogen receptor alpha (ER-alpha) signaling pathway (AID 743075; calls by dose curve;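 also: HEK293 GripTite cells with ER-alpha and UAS-driven beta-lactamase reporter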).
Test [7] shares this target. In words: qHTS assay to identify small molecule agonists of the estrogen receptor alpha (ER-alpha) signaling pathway using the BG1 cell line (AID 743079). Also: nearly all actives have a fitted effect of over 20% in size. Also: potency is read from the fitted curve at half-maximal effect.
A short description of test [8]: qHTS assay to identify small molecule antagonists of the estrogen receptor alpha (ER-alpha) signaling pathway using the BG1 cell line (AID 743080; calls by dose curve;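 also: BG1 cells stimulated with 17beta-estradiol alongside compound; nearly all actives have a fitted effect of over 25% in size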; also: potency is read from the fitted curve at half-maximal effect). Put shortly: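 Endogenous full-length ER-alpha in BG1-Luc-4E2 cells drives a stably integrated 4×ERE luciferase gene; compounds were tested against 17beta-estradiol over 21.5 h, with luminescence and multiplexed viability fluorescence recorded.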

A short description of test [9]: qHTS assay to identify small molecule antagonists of the estrogen receptor alpha (ER-alpha) signaling pathway using the BG1 cell line - cell viability counter screen (AID 743081).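 Also: compound given together with 17beta-estradiol as the ER stimulus; series mostly up to about 70 µM; nearly all actives have a fitted effect of over 45% in size.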
Test [10] addresses Aromatase (Homo sapiens) (UniProt P11511). The test is described as follows: qHTS assay to identify aromatase inhibitors (AID 743083). Also: series mostly up to about 70 µM; nearly all actives have a fitted effect of over 55% in size.
Test [11] in a line: qHTS assay to identify aromatase inhibitors - cell viability counter screen (AID 743084).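 Also: cells stimulated with testosterone during compound exposure; nearly all actives have a fitted effect of over 55% in size.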
Test [12] deals with Aryl hydrocarbon receptor (Homo sapiens) (UniProt P35869). In words: qHTS assay to identify small molecule that activate the aryl hydrocarbon receptor (AhR) signaling pathway (AID 743085). Also: nearly all actives have a fitted effect of over 15% in size. Also: potency is read from the fitted curve at half-maximal effect.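 As to activation: HG2L7.5c1 human HepG2 liver cells with stably integrated DRE-driven firefly reporter; series mostly up to about 70 µM.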 The essentials: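 Luminescence read-out: ONE-Glo reagent, 30 min at room temperature, in HG2L7.5c1 HepG2 reporter cells treated 24 h at 37C. Viability was measured beforehand by CellTiter-Fluor fluorescence after 30 min at 37C.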

The target in test [13] is Peroxisome proliferator-activated receptor gamma (Homo sapiens) (UniProt P37231). In words: qHTS assay to identify small molecule agonists of the peroxisome proliferator-activated receptor gamma (PPARg) signaling pathway (AID 743094; active = well fitted activation curve with a large enough effect in the signal ratio in the repeat runs, not every such curve was filed as active; inconclusive = weak or mixed curves, or effect the other way; inactive = no such curve, though single readings can be large or run the other way; the % refers to the signal ratio). Put shortly: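 Cell-based bla reporter, HEK293H background, PPARg-driven UAS. Pre-incubation 5 h, 37C, 5% CO2. Compound 17 h, 37C. Substrate 1 h RT; fluorescence.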

The nature of test [14]: qHTS assay to identify small molecule antagonists of the peroxisome proliferator-activated receptor gamma (PPARg) signaling pathway - cell viability counter screen (AID 743194). Also: nearly all actives have a fitted effect of over 55% in size. The essentials:
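PPARg-UAS-bla HEK293H cells were plated, rested 5 h at 37 C, then treated with compounds plus rosiglitazone (50 nM final) for 17 h at 37 C; viability was then read by CellTiter-Glo luminescence after 30 min at room temperature.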

Test [15] is described as follows: qHTS assay for small molecule agonists of the antioxidant response element (ARE) signaling pathway (AID 743202; active = well fitted activation curve with a large enough effect in the signal ratio in the repeat runs, not every such curve was filed as active; inconclusive = weak or mixed curves, or effect the other way; inactive = no such curve, though single readings can be large or run the other way; the % refers to the signal ratio). Put shortly:
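Following a 16 h, 37 C exposure of reporter HepG2 cells (ARE-driven beta-lactamase, 2,000 cells/well) to compounds, FRET substrate was applied for 2 h at room temperature and fluorescence intensity recorded.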

Test [16] can be described thus: qHTS assay for small molecule activators of the heat shock response signaling pathway - cell viability counter screen (AID 743209). Also: nearly all actives have a fitted effect of over 50% in size. Put shortly: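 Same-well multiplex: after 2.5 h room-temperature incubation with LiveBLAzer B/G substrate and fluorescence reading, CellTiter-Glo reagent was added to HSE-bla HeLa cells that had received compound for 5 h at 37 C; luminescence read after 30 min.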

Test [17] is described as follows: qHTS assay to identify small molecule that activate the aryl hydrocarbon receptor (AhR) signaling pathway - cell viability counter screen (AID 743086).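 Also: HepG2 liver cells carrying the AhR DRE luciferase reporter; series mostly up to about 70 µM; nearly all actives have a fitted effect of over 45% in size.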 The essentials: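 HepG2-AhR-luc (HG2L7.5c1) cells, 4000/well, were preincubated 5 h at 37C, exposed to compound in qHTS format for 24 hr at 37C, then given CellTiter-Fluor for 30 min; viability was read as fluorescence in the reporter wells.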

The nature of test [18]: qHTS assay to identify small molecule agonists of the peroxisome proliferator-activated receptor delta (PPARd) signaling pathway - cell viability counter screen (AID 743211). Also: nearly all actives have a fitted effect of over 55% in size. Also: potency is read from the fitted curve at half-maximal effect. The essentials:
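Read-out: CellTiter-Glo luminescence, 30 min RT, measured in the same wells as the beta-lactamase reporter. Cells: GeneBLAzer PPAR delta UAS-bla HEK293H, 3000 cells/well, compound exposure 17 h at 37C.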

Calls of active or inactive are those of the source. Unless noted, calls follow the shape of the dose curve; as a rule, active = well fitted curve in the direction sought with a large enough effect in the repeat runs; inconclusive = weak or mixed curves; inactive = no such curve, though single readings can be large; an effect the other way counts as inactive or inconclusive.

Peroxisome proliferator-activated receptor gamma (Homo sapiens), sequence (P37231 whole entry, looked up): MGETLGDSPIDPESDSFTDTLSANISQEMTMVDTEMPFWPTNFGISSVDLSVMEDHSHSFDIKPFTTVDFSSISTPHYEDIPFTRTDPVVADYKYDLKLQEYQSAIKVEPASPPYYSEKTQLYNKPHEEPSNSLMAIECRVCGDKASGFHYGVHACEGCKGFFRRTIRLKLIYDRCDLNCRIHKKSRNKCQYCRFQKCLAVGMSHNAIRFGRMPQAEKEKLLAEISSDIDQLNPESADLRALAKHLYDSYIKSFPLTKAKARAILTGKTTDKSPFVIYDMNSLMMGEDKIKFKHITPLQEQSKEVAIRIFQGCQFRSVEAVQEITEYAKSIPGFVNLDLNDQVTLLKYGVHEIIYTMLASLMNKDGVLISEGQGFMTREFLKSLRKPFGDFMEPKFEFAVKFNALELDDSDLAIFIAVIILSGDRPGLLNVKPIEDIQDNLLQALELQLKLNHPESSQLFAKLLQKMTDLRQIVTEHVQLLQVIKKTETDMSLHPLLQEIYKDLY
Aromatase (Homo sapiens), sequence (P11511 whole entry, looked up): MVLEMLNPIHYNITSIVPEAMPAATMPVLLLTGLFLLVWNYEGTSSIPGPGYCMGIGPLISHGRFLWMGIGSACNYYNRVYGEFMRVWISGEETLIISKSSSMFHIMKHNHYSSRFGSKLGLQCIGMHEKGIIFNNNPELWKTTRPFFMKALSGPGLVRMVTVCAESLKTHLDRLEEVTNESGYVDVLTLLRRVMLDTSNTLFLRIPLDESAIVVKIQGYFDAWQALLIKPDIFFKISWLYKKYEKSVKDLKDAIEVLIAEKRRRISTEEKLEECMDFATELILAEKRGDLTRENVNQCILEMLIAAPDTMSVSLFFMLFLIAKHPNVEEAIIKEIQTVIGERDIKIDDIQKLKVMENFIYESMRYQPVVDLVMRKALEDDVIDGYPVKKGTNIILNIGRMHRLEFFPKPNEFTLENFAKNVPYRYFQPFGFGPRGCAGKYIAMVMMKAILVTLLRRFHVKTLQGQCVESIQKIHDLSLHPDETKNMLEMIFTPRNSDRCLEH
Aryl hydrocarbon receptor (Homo sapiens), sequence (P35869 whole entry, looked up): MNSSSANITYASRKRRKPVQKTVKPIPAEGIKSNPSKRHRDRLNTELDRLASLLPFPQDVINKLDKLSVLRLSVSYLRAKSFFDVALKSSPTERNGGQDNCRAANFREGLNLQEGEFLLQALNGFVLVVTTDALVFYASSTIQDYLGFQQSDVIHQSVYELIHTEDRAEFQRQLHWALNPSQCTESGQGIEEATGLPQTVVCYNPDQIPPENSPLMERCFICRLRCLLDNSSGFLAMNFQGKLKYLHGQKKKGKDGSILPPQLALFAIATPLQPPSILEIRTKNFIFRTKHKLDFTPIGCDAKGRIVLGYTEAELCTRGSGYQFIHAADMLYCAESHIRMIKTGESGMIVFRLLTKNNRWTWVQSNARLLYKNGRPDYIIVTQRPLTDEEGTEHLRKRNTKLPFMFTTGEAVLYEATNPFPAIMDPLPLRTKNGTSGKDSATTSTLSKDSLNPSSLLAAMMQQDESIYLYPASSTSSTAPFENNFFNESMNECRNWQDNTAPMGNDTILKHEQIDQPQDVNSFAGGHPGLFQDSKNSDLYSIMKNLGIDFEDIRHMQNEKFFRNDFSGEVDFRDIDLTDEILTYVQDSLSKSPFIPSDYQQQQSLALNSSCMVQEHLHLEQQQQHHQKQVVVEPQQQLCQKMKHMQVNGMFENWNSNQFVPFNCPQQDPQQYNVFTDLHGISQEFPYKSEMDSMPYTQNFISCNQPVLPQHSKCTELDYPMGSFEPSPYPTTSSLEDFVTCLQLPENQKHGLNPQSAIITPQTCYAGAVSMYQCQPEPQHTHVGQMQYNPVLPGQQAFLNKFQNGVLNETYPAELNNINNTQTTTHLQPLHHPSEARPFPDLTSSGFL
Estrogen receptor (Homo sapiens), sequence (P03372 whole entry, looked up): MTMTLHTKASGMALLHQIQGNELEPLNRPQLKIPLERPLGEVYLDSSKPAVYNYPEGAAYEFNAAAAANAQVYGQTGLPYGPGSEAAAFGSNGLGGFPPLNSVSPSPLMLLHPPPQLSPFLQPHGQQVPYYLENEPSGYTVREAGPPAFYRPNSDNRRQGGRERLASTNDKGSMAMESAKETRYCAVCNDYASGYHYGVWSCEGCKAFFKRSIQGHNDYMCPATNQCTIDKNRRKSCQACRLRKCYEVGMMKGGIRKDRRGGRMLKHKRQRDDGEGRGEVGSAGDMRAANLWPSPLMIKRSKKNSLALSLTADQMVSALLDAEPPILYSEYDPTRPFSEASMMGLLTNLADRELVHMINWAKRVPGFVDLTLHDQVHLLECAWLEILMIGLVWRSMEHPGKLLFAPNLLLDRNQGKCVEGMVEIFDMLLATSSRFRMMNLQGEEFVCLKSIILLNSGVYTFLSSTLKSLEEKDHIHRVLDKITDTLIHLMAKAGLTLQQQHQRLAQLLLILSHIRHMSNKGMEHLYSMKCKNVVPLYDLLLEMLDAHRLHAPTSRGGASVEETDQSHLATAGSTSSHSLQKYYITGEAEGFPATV

With `CC(C)Cc1ccc([C@H](C)C(=O)O)cc1`, the Potency entry in test [1], in test [2], in test [3], in test [4], in [5] and in test [6] was “inactive” in each case. Besides, the Potency entry in test [7], in test [8], in test [9], in [10], in [11] and in test [12] was “inactive” each time. The Potency result in test [13] is “inactive”.

As for `CCSCC`, the Potency entry in [1], in test [2], in test [3], in [4], in [5] and in [6] was “inactive” throughout. Moreover, the Potency result in [7], in test [8], in test [9], in test [10], in test [11] and in test [12] was “inactive” in each case. Moreover, the Potency entry in test [13], in test [14], in [15] and in test [16] was “inactive” throughout.

Consider `CC(C)NCC1CCc2cc(CO)c([N+](=O)[O-])cc2N1` (centres undefined), for which the Potency entry in [1], in test [2], in [3], in test [4], in test [5] and in test [6] was “inactive” each time. Also, the Potency entry in [7], in test [8], in test [10], in test [11], in test [12] and in test [17] was “inactive” in each case. The Potency result in test [13] is “inactive”.

Take `COC1[C@@H](O[C@@H]2O[C@H](C)[C@@H](O[C@H]3C[C@@](C)(O)[C@H](OC(=O)CC(C)C)[C@H](C)O3)[C@H](N(C)C)[C@H]2O)[C@@H](CC=O)C[C@@H](C)[C@@H](O)/C=C/C=C/C[C@@H](C)OC(=O)C[C@H]1OC(C)=O` (some centres undefined): the Potency result in test [1], in test [2], in test [3], in [4], in test [5] and in [6] was “inactive” in each case. The Potency entry in test [7], in test [8], in [10], in test [11], in test [12] and in test [17] was “inactive” each time. Further, the Potency entry in test [13] was “inactive”.

For `c1ccc2c(c1)OCC(CN1CCCCC1)O2` (centres undefined), the Potency result in test [1], in [2], in test [3], in test [4], in test [5] and in [6] was “inactive” throughout. The Potency entry in test [7], in test [8], in test [9], in test [10], in [11] and in test [17] was “inactive” each time. Besides, the Potency entry in test [13] is “inactive”.

For `O=C1C2CC3CC1CC(O)(C3)C2`, the Potency entry in test [1], in test [2], in [3], in test [4], in test [5] and in [6] was “inactive” throughout. Further, the Potency result in test [7], in [8], in test [9], in test [10], in test [11] and in test [12] was “inactive” throughout. For the same compound, the Potency result in [17] and in test [13] was “inactive” in each case.

Regarding `Nc1nc(NC2CC2)c2ncn([C@@H]3C=C[C@@H](CO)C3)c2n1`, the Potency entry in [1], in test [2], in test [3], in test [4], in test [5] and in [6] was “inactive” each time. Further, the Potency result in [9], in test [10], in test [11], in test [17] and in test [13] was “inactive” each time. Besides, the Potency in test [7] is 2.66 µM (active); in [12], 8.41 µM (active).

For `O=C(N[C@H](CO)[C@H](O)c1ccc([N+](=O)[O-])cc1)C(Cl)Cl`, the Potency result in [1], in [2], in test [3], in test [4], in test [5] and in test [6] was “inactive” throughout. Further, the Potency entry in test [7], in [8], in test [9], in test [10], in test [11] and in test [12] was “inactive” in each case. In addition, the Potency result in [17], in [13], in test [16] and in test [18] was “inactive” each time.

Consider `COc1ccc([C@@H]2CC(=O)c3c(O)cc(O[C@@H]4O[C@H](CO[C@@H]5O[C@@H](C)[C@H](O)[C@@H](O)[C@H]5O)[C@@H](O)[C@H](O)[C@H]4O)cc3O2)cc1O`, for which the Potency entry in [1], in test [2], in test [3], in [4], in [5] and in test [6] was “inactive” throughout. Also, the Potency entry in [7], in [8], in test [10], in test [11], in test [12] and in test [17] was “inactive” in each case. In addition, the Potency result in test [13] is “inactive”.

For the compound `CCCOC(=O)c1ccccc1O`, the Potency entry in test [1], in test [2], in test [3], in test [4], in test [5] and in test [6] was “inactive” throughout. Also, the Potency result in test [7], in [8], in test [10], in [11], in [12] and in test [17] was “inactive” each time.

With `CCCCCCCC/C=C\CCCCCCCC(=O)N(CCO)CCO`, the Potency is 54.3 µM (active) in [1]; 68.3 µM (active) in test [2]; 21.8 µM [inconclusive] (active) in test [4]; 54.3 µM (active) in [8]; 43.5 µM (active) in test [18]. Also, the Potency entry in test [3], in [5], in [6], in test [10], in test [11] and in [12] was “inactive” throughout. Further, the Potency entry in test [17] was “inactive”.

Consider `C1CCc2nnnn2CC1`, for which the Potency result in [1], in [2], in test [3], in test [4], in test [5] and in test [6] was “inactive” each time. Also, the Potency entry in [7], in test [8], in test [9], in test [11], in test [17] and in [13] was “inactive” in each case.

Take `COC1=C(OC)C(=O)C(C/C=C(\C)CC/C=C(\C)CC/C=C(\C)CC/C=C(\C)CC/C=C(\C)CC/C=C(\C)CC/C=C(\C)CC/C=C(\C)CC/C=C(\C)CCC=C(C)C)=C(C)C1=O`: the Potency result in [1], in test [2], in test [3], in test [4], in test [5] and in [6] was “inactive” throughout. Moreover, the Potency entry in [7], in test [8], in [9], in test [10], in [11] and in [12] was “inactive” in each case. The Potency result in [17] and in [13] was “inactive” each time.
